Measured values from publication PMC6689086.

What was measured:
[1] = target: ATP-dependent molecular chaperone HSC82 (UniProt P15108); experiment: mass-spectrometry hit list; affinity purification or IP with mass spectrometry
Heat shock protein SSA1 = Heat shock protein SSA1 (UniProt P10591); experiment: as above
Chain of Heat shock protein SSA1 (P10591 whole entry): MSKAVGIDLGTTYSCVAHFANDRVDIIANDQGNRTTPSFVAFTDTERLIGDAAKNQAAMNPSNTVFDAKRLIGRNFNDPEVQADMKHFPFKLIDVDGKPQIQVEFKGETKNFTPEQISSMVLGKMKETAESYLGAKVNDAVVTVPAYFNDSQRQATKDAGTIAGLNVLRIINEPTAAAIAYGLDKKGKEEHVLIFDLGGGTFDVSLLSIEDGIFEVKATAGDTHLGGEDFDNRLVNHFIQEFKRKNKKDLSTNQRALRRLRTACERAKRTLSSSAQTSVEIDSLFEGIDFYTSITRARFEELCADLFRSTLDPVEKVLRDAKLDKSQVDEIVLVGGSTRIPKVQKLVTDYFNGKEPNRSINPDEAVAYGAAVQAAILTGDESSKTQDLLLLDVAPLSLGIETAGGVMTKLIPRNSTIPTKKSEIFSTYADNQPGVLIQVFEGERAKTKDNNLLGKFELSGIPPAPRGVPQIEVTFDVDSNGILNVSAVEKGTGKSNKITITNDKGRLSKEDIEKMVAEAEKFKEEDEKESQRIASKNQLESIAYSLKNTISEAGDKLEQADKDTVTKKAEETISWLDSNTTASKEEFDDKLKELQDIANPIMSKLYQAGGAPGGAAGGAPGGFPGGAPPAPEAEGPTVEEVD

Chain of Heat shock protein SSA1, P10591 (P10591 whole entry): as above
Chain of ATP-dependent molecular chaperone HSC82 (P15108 whole entry): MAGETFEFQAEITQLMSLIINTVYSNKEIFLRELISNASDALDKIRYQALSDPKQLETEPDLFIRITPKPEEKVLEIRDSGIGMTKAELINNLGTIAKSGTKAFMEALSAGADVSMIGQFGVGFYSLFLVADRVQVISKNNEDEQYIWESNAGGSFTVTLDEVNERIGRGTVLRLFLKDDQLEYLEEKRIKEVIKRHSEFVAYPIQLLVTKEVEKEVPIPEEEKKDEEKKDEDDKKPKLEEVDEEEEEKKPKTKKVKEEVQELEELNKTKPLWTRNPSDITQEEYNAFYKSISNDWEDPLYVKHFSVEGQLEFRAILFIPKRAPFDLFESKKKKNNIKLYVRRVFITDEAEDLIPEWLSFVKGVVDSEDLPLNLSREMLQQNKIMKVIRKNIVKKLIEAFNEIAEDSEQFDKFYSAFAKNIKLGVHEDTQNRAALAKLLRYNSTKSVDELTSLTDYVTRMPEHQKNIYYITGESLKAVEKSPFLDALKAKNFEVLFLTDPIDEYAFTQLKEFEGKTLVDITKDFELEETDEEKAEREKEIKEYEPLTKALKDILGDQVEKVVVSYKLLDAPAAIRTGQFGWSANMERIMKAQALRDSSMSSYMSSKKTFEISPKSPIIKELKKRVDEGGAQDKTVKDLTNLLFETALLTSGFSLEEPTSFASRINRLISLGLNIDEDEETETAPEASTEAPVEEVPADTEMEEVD

Substance	listed as a hit [1]	listed as a hit (Heat shock protein SSA1)
Heat shock protein SSA1, P10591	yes	–
ATP-dependent molecular chaperone HSP82, P02829	–	yes
